From PubChem BioAssay
HCMV antiviral: human cytomegalovirus inhibition; HFF cells, HCMV-luciferase reporter, 72 h; stronger effect = lower value; activity change, negative = inhibition, % at 57.5 µM; actives 4.5% (n = 410,000); AID 1259415; in the data active = activity change below about -60%; inconclusive = no clear call, values can overlap the other calls; inactive = above about -39%
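Human foreskin fibroblasts infected with luciferase-reporter HCMV at MOI 1 PFU/cell, compounds at two doses. Luciferase measured 72 h post infection; normalized to buffer-only basal and Salinomycin (10uM) controls.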
Marburg entry inh: blocks Marburg virus binding to or entry into cells | actives 1.8% (n = 300,000) | Potency, µM (titrated, usually from 37.8 µM), without a hit: at the highest dose activity change, negative = inhibition, usual class: inhibitors | Marburg virus pseudotyped entry inhibition, cell reporter; calls by dose curve; tested in HEK293 cells; note: potency is the fitted concentration of half-maximal effect
Lassa entry inh: inhibitors of Lassa virus binding or cell entry | Lassa virus pseudotype entry inhibition, cell reporter | Potency, µM (highest dose often 37.9 µM), for the others: top-dose activity change, negative = inhibition, actives largely listed as inhibitors | actives 1.2% (n = 300,000) | AID 540256; calls by dose curve; tested in HEK293 cells; note: potency is the fitted concentration of half-maximal effect; nearly all actives have a fitted effect of over 50% in size
FMDV inh: foot and mouth disease virus antiviral activity; AID 1159524; FMDV antiviral cell-based qHTS; actives 1.2% (n = 410,000); Potency, µM (series often up to 57.9 µM), for inactives: top-dose activity change, negative = inhibition, hits mostly inhibitors; calls by dose curve; tested in HEK293T cells; note: read-out not given here; potency is the fitted concentration of half-maximal effect; nearly all actives have a fitted effect of over 45% in size
* marks the source's active call; other numbers are inactive results; u = inconclusive; x = no result given; ! = a repeat was not active; [ ] = remark or other dose. In the library only some 6.2% were active in any assay of this set; here they are far more common. % is set by controls: 0 for no effect and ±100 for the full control effect.

SMILES	HCMV antiviral	Marburg entry inh	Lassa entry inh	FMDV inh
Cc1ccc(C)c(S(=O)(=O)N2CCN(C(=O)Cc3ccsc3)CC2)c1	14	22%	-29%	4.5µM*
Cc1cc(C)cc(N2C(N)=NC(N)=NC2c2cccc(Cl)c2)c1 (configuration not stated)	-25	0%[46.1 µM]	u	-7%
Cc1sc(NC(=O)c2ccco2)c(C(c2cccnc2)N2CCN(CCO)CC2)c1C (configuration not stated)	-23	x	x	5%
COC(=O)[C@H](Cc1ccccc1)N(Cc1ccccc1)S(=O)(=O)N(Cc1ccccc1)[C@@H](Cc1ccccc1)C(=O)OC	-96*	x	x	u
COc1ccc(CCNC(=O)C2CCCN(S(=O)(=O)c3ccc(F)cc3)C2)cc1OC (configuration not stated)	69	8%	28%	u
Cc1nc(SCc2ccccc2C#N)n[nH]1	-30	x	x	7%
CCOC(=O)c1cc(S(=O)(=O)N(C)Cc2ccccc2)cn1C	16	u	13µM*	-4%
Cc1ccc(-c2csc(NC(=O)C3CCN(S(=O)(=O)c4cccs4)CC3)n2)cc1	-79*	u	u	u
Cc1cccnc1NCc1ccc(O)c2ncccc12	u	u	u	-28%
N#CC(=C1C=CC(=NO)C(Cl)=C1)c1ccccc1	-98*	x	x	-5%
Cn1nc(C(F)(F)F)cc1Oc1ncc(C(F)(F)F)cc1Cl	-62*	12%[14.2 µM]	7%	-2%
Clc1ccc(-c2nc(NCCN3CCOCC3)c3ccccc3n2)cc1	35	u	4%	6%
Cc1ccc(C(C)NC(=O)C2CCCC2)c(C)c1 (configuration not stated)	-5	x	x	-17%
COc1ccccc1Nc1c2c(nc3ccc(NC(=O)c4cccc(OC)c4OC)cc13)CCCC2	-98*	u	7.9µM*	u
Cc1ccc(Nc2nc(N)nc(CSc3nc4ccccc4s3)n2)cc1	-91*!	u	u	0%
O=S(=O)(c1ccc(NC(=S)N/N=C/c2ccc(Oc3ccccc3)cc2)cc1)N1CCOCC1	-2	-2%[46.1 µM]	-2%[46.1 µM]	6%
Cc1cc(C(C)(C)C)ccc1OCCOCCN1CCCC1	-29	8.2µM*	u	-12%
Cc1ccc(/C=C/C(=O)c2c(C)nc3ccccn23)cc1	-88*	u	-29%	-10%
Cc1nn(-c2nc3ccccc3[nH]2)c(N)c1-c1ccc(Cl)cc1	-68*	u	-11%	-3%
O=S(=O)(c1ccc(Cl)cc1)c1snnc1-c1ccccc1	-104*	16µM*	u	10µM*
CCN(Cc1ccccc1)S(=O)(=O)c1cc(C(=O)OC)n(C)c1	-14	x	x	-2%
CCCCN(CCCNC(=O)c1cc(Nc2ccc(OC)cc2)nc2ccccc12)Cc1ccccc1	-71*	8%[46.1 µM]	26%[46.1 µM]	-3%
O=C(O)C(Cl)Cl	x	x	x	0%
COc1ccc(C(=O)Nc2ccccc2C(=O)N/N=C/c2ccccn2)cc1OC	-109*	u	10µM*	u
CC[C@H](CO)Nc1nc(Nc2cccc(Cl)c2)c2ncn(C(C)C)c2n1	-65*	x	x	7%
SMILES	HCMV antiviral	Marburg entry inh	Lassa entry inh	FMDV inh
COc1ccc(C(=O)/C=C/C(=O)N(CC(=O)NC2CCCCC2)Cc2ccccc2OC)c(O)c1	-97*	u	u	7.9µM*
O=C1N(Cc2cccc(Cl)c2)C[C@@H]2C[C@@H](c3cccn3-c3ccccn3)N3CCC[C@@]123	-34	u	u	-29%
CC(=O)c1c(C)[nH]c(C(=O)NC2CCCCC2)c1C	45	16%	u	44%
COc1ccc(-c2coc3c(CN4CCCCC4C)c(O)ccc3c2=O)cc1 (configuration not stated)	u	x	x	0%
O=C(Nc1ccc(F)c(Cl)c1)c1cc(C2CCCN(S(=O)(=O)c3ccccc3)C2)on1 (configuration not stated)	-69*	x	x	0%
Cc1ccc(-c2nc(N)sc2CC(=O)OCC(=O)NC2CCCC(C)C2C)cc1 (configuration not stated)	14	-20%	-29%	18%
C=CCNC(=S)N/N=C/c1ccc(-c2cc(Cl)ccc2Cl)o1	u	-10%	-18%	0%
C/C(=N/NC(=O)CNc1ccc(C)cc1)c1ccc(Cl)cc1	-13	-7%	-34%	x
COC(=O)NNC(=O)COc1ccc(Cl)cc1	-108*	-2%	u	16%
CCOc1cccc(C(=O)Nc2ccc3oc(-c4ccc(C(C)(C)C)cc4)nc3c2)c1	-37	x	3%[46.1 µM]	u
CCCCCn1c(N)c(-c2nc3ccccc3s2)c2c([N+](=O)[O-])nn(CC)c(=O)c21	-6	2.9µM*	11%	7%
C=CS(=O)(=O)N(C(=C)C(=O)OC)S(C)(=O)=O	-81*	x	x	x
Brc1cc2c(cc1COc1ccc(-c3nn[nH]n3)cc1)OCO2	-18	17%	2%	10%
COC(=O)N1CCC2(CC1)CCN(c1cccc(-c3ccccc3)c1)CC2	x	x	x	-20%
CC(=O)Nc1nc(-c2ccc3c(c2)CC(C)N3C(=O)C2CC2)c(C)s1 (configuration not stated)	-100*	-16%[46.1 µM]	6%	0%
Cc1c(Cl)cccc1Nc1nc(N)nc(CN2CCc3ccccc3C2)n1	-22	-7%	-4%	-4%
Cc1ccccc1NC(=O)C(C)OC(=O)C1CC(=O)N(Cc2ccco2)C1 (configuration not stated)	-102*	x	x	-2%
O=c1c2ccccc2c(-c2ccccc2)nn1Cc1ccc(Cl)cc1	22	-28%	0%	-14%
COCCNCCCCSc1ccc(Cl)cc1	-7	x	x	-8%
Cc1cnccc1CN(C)Cc1cn(C)nc1-c1ccc(Oc2ccccc2)cc1	-35	-18%[46.1 µM]	-2%	u
Cc1nnc(NC(=O)Cn2nc(C)c3ccccc3c2=O)s1	-20	-8%[46.1 µM]	12%[46.1 µM]	-1%
Cc1cc(C)c(C#N)c(SCc2ccccc2[N+](=O)[O-])n1	-97*	-7%	0%	0%
O=C(NCc1cccs1)c1nc2c(nnn2Cc2ccccc2Cl)c(=O)[nH]1	-102*	u	11µM*	u
CCN(C(=O)COc1cc(=O)n(C)c2ccccc12)c1cccc(C(F)(F)F)c1	-39	u	-2%[46.1 µM]	-24%
CCc1nnc(NC(=O)Cn2c(=O)oc3ccccc32)s1	53	1%	4%	1%
SMILES	HCMV antiviral	Marburg entry inh	Lassa entry inh	FMDV inh
CCCCn1c(CCl)nc2cc(S(=O)(=O)N3CCOCC3)ccc21	-23	-22%	0%	32µM*
COC(=O)c1ccccc1NC1=C/C(=N\S(=O)(=O)c2cccs2)c2ccccc2C1=O	-30	3.7µM*	4.5µM*	2.5µM*
CCOC(=O)C1(CC2CCCCO2)CCN(Cc2cc3ccccc3[nH]2)CC1 (configuration not stated)	-27	u	10µM*	-23%
Cc1cccc(-c2noc(-c3ccc(N4CCOCC4)c([N+](=O)[O-])c3)n2)c1	-23	u	3%[46.1 µM]	1%
CCOC(=O)c1ccc(P(=O)(c2ccccc2)c2ccccc2)cc1	-97*	x	x	8%
O=C(NCc1ccco1)C1CCCN(S(=O)(=O)c2cccc3cccnc23)C1 (configuration not stated)	-15	x	x	2%
